Test [1] concerns the target Rap guanine nucleotide exchange factor 3 (Homo sapiens) (UniProt O95398). Description: Confirmatory qHTS for agonist of cAMP-regulated guanine nucleotide exchange factor 3 (EPAC1) (AID 1645881).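 Also: EPAC1 catalysed release of BODIPY-GDP from Rap1B seen as fluorescence loss; 100% = effect of cAMP agonist control; nearly all actives have a fitted effect of over 75% in size.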 In general terms: qHTS replaces the single test concentration by a dilution series.
In test [2] the target is Rap guanine nucleotide exchange factor 4 (Homo sapiens) (UniProt Q8WZA2). Description: Confirmatory qHTS for agonist of cAMP-regulated guanine nucleotide exchange factor 4 (EPAC2) (AID 1645884).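 Also: nucleotide exchange releases bodipy-GDP from Rap1 and this lowers its fluorescence; % is scaled to controls: 0 for no effect and ±100 for the full control effect; nearly all actives have a fitted effect of over 65% in size.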
Chain of Rap guanine nucleotide exchange factor 4 (Homo sapiens) (Q8WZA2 whole entry, looked up): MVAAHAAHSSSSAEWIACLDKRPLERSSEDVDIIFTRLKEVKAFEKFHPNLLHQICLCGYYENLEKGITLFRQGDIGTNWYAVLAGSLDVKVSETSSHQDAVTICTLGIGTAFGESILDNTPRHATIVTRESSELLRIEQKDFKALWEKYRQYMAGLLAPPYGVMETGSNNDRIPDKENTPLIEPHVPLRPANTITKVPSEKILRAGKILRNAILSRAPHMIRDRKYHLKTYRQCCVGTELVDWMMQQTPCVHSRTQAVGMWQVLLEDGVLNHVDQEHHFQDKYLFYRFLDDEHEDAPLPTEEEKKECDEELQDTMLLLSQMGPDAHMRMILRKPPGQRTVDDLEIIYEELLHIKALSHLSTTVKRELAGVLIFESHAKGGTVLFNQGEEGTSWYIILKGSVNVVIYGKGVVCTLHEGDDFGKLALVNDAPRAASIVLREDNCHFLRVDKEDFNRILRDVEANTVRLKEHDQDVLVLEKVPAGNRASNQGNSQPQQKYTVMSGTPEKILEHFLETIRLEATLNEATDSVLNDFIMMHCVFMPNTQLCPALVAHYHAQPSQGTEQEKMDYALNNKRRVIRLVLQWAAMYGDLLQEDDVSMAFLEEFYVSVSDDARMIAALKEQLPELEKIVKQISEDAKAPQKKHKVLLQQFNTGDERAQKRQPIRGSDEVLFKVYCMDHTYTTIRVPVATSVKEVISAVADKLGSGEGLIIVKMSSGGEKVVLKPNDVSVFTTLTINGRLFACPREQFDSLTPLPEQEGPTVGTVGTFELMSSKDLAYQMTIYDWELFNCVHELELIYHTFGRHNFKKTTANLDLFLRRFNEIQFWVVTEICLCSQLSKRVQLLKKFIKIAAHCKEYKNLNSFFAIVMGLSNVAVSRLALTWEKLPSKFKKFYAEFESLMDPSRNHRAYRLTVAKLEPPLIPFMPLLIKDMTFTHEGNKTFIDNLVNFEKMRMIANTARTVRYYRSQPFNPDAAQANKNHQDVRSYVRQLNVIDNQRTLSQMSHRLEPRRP
The target is the same in test [3]. Put plainly: Confirmatory qHTS for antagonist of cAMP-regulated guanine nucleotide exchange factor 4 (EPAC2) (AID 1645885). Also: nearly all actives have a fitted effect of over 25% in size. Also: potency is read from the fitted curve at half-maximal effect. As to activity change, negative = inhibition: % is scaled to controls: 0 for no effect and ±100 for the full control effect.
Test [4] addresses Rap guanine nucleotide exchange factor 3 (Homo sapiens) (UniProt O95398). Put plainly: Counterscreen qHTS for antagonist of cAMP-regulated guanine nucleotide exchange factor 3 (EPAC1) (AID 1645888).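 Also: fluorescence loss as bound BODIPY-GDP is released from Rap1B; % of control where 0% means no effect.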 The essentials: (§1)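 Rap1B–BODIPY-GDP (250 nM) with 50 uM GDP; compounds pin-transferred to 9.74 nM–152 uM final (activator) or from 7.32 nM upwards (inhibitor). Fluorescence Ex/Em 480/540 nm read at 5 and 30 min, then after adding cAMP or buffer, at room temperature.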
On the technique in general: Counterscreens check selectivity or assay interference.

Test [5] shares this target. Description: Counterscreen qHTS for agonist of cAMP-regulated guanine nucleotide exchange factor 3 (EPAC1) (AID 1645889). Also: % of control where 0% means no effect; nearly all actives have a fitted effect of over 40% in size. The essentials: as §1

Results filed as inconclusive are left out. Unmarked numbers belong to inactive results. Activity calls are given as the source filed them. Calls follow the shape of the dose curve; as a rule, active = well fitted curve in the direction sought with a large enough effect; inconclusive = small, poorly fitted or top-dose-only effect, or another doubt; inactive = no such curve, though single readings can be large; an effect the other way counts as inactive or inconclusive.

Chain of Rap guanine nucleotide exchange factor 3 (Homo sapiens) (O95398 whole entry, looked up): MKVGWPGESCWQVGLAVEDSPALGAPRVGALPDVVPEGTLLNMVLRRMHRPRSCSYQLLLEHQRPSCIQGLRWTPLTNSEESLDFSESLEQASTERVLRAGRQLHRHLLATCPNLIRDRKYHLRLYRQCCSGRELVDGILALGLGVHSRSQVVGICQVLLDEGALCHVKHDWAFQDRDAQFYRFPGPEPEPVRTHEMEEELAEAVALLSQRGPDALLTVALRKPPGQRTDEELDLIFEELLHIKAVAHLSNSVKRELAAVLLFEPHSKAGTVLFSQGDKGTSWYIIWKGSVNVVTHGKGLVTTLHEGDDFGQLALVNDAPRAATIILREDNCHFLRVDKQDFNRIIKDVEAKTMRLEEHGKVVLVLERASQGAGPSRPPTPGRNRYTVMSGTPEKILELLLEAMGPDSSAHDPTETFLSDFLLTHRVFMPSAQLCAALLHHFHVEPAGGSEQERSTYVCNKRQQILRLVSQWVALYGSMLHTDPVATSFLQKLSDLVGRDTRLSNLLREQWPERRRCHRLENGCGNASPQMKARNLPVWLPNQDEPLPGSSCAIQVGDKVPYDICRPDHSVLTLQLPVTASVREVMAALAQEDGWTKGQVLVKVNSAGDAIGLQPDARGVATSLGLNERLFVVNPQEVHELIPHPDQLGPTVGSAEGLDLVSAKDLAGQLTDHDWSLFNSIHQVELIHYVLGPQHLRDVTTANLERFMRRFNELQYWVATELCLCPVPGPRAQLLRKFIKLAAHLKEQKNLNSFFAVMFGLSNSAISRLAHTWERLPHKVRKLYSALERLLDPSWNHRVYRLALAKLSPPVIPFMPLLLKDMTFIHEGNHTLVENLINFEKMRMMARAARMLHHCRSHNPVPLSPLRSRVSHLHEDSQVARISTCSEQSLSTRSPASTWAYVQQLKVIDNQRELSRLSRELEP

Take `COc1ccc(N(CC(=O)NC2CCCCCCC2)S(=O)(=O)c2c(C)nn(C)c2C)cc1`: the Potency result in test [1], in test [2], in test [3], in test [4] and in test [5] was “inactive” in each case.

On to `Cc1ccc(C(=O)OCC(=O)c2ccc(CC(=O)N3CCOCC3)s2)c(C)c1`, for which the Potency result in test [1], in test [2], in test [3], in test [4] and in test [5] was “inactive” throughout.

Consider `COC(=O)c1ccc2nc(-c3ccco3)c(Cc3ccccc3)n2c1`, for which the Potency entry in test [1] and in test [3] was “inactive” each time. The activation in test [2] was 7.95% [at 17.1 µM, percent relative to cAMP agonist control]; in test [5] it was 10% [at 30.8 µM]. The activity change, negative = inhibition in test [4] was -11.9% [at 30.8 µM].

Take `COc1ccc(C(=O)c2nccc3ccccc23)cc1`: the Potency entry in test [1], in test [2], in test [3], in test [4] and in test [5] was “inactive” throughout.

Take `Fc1ccc(-c2nc3ccc(Br)cn3c2Cc2cccc(F)c2)cc1`: the Potency entry in test [1], in test [2], in test [3], in test [4] and in test [5] was “inactive” each time.

For the compound `Cc1ccc(/C=C(\CCC(=O)O)c2nc3ccccc3s2)cc1[N+](=O)[O-]`, the Potency entry in test [1] and in test [3] was “inactive” in each case. The activation is 6.79% [at 17.1 µM, percent relative to cAMP agonist control] in test [2] and 0.0676% [at 30.8 µM] in test [5]. The activity change, negative = inhibition in test [4] is -11.2% [at 30.8 µM].

As to `COc1ccc(C(CNC(=O)c2cccc(S(=O)(=O)Nc3ccc(C)cc3)c2)N2CCOCC2)cc1` (stereo not given), the Potency result in test [1], in test [2], in test [3], in test [4] and in test [5] was “inactive” each time.

Consider `Cc1ccc(S(=O)(=O)N/N=C/c2cc(Br)ccc2O)cc1`, for which the Potency entry in test [1], in test [2], in test [3], in test [4] and in test [5] was “inactive” in each case.

Take `COc1ccc(C(C#N)N2CCC(c3ccccc3)=N2)cc1` (stereo not given): the Potency entry in test [1], in test [2], in test [4] and in test [5] was “inactive” in each case. The Potency in test [3] is 7.57 µM (active).

With `Cc1ccc(S(=O)(=O)Nc2ccc(S(=O)(=O)Nc3nccs3)cc2)cc1C`, the Potency entry in test [1], in test [2], in test [3], in test [4] and in test [5] was “inactive” each time.

Turning to `CCOC(=O)c1ccc2c(c1)C1C=CCC1C(C(=O)OCC)N2` (stereo not given), the Potency entry in test [1] and in test [3] was “inactive” in each case. Besides, the activation was 4.17% [at 17.1 µM, percent relative to cAMP agonist control] in test [2] and 32.7% [at 30.8 µM] in test [5]. Further, the activity change, negative = inhibition in test [4] was -1.12% [at 30.8 µM].

For the compound `Cc1ccc(CNC(=O)c2c[nH]n3c(=O)c(Cc4ccc(Cl)cc4)c(C)nc23)cc1`, the Potency result in test [1], in test [2], in test [3], in test [4] and in test [5] was “inactive” throughout.

Take `COc1ccc(C(C)(NC(C)=O)c2nc(-c3cc(F)cc(F)c3)cs2)cc1` (stereo not given): the Potency result in test [1] and in test [3] was “inactive” throughout. The activation in test [2] is 0% [at 17.1 µM, percent relative to cAMP agonist control]; in test [5], 15% [at 30.8 µM]. Moreover, the activity change, negative = inhibition in test [4] was -9.04% [at 30.8 µM].

On to `N#C/C(=C/c1ccc(-c2ccc(S(N)(=O)=O)cc2)o1)c1nc2ccccc2s1`, for which the Potency result in test [1] and in test [3] was “inactive” each time. For the same compound, the activation in test [2] was -24.7% [at 17.1 µM, percent relative to cAMP agonist control]; in test [5] it was -62% [at 30.8 µM]. Besides, in test [4], the activity change, negative = inhibition is 5.29% [at 30.8 µM].

In the case of `CCc1c(O)cc(=O)n(-c2ccccc2)c1-c1ccccc1`, the Potency entry in test [1], in test [2], in test [4] and in test [5] was “inactive” each time. Besides, the Potency in test [3] is 84.9 µM (active).

As to `Cc1cc(C)n2nc(C(=O)N/N=C/c3c4ccccc4cc4ccccc34)nc2n1`, the Potency entry in test [1] and in test [3] was “inactive” each time. Moreover, the activation in test [2] was 2.45% [at 17.1 µM, percent relative to cAMP agonist control]; in test [5] it was 34.9% [at 30.8 µM]. Moreover, the activity change, negative = inhibition in test [4] is 4.99% [at 30.8 µM].

Turning to `O=C(O)C1CC(c2ccc(F)cc2)=NO1` (stereo not given), the Potency entry in test [1] and in test [3] was “inactive” in each case. Also, the activation was -14.9% [at 17.1 µM, percent relative to cAMP agonist control] in test [2] and 21.8% [at 30.8 µM] in test [5]. Also, in test [4], the activity change, negative = inhibition was -15.4% [at 30.8 µM].

Take `COC(=O)C1=CN(Cc2ccc(OC)c(OC)c2)C=C(C(=O)OC)C1c1ccccc1F`: the Potency result in test [1], in test [2], in test [4] and in test [5] was “inactive” throughout. The Potency in test [3] is 23.9 µM (active).

In the case of `CCC1(c2ccccc2)SCC(c2ccccc2)=NC1=O` (stereo not given), the Potency result in test [1], in test [2], in test [3], in test [4] and in test [5] was “inactive” each time.

In the case of `O=C(Cc1ccc(Cl)cc1)Nc1cccc(C(=O)Nc2ccccc2C(=O)O)c1`, the Potency result in test [1] and in test [3] was “inactive” throughout. Also, the activation is 8.25% [at 17.1 µM, percent relative to cAMP agonist control] in test [2] and 2.92% [at 30.8 µM] in test [5]. Moreover, the activity change, negative = inhibition in test [4] was -15.6% [at 30.8 µM].

The values are drawn from PubChem BioAssay (NCATS).
